The source of these data is PubChem BioAssay (NCI).

Compounds without any hit were thinned out: in the full panel of roughly 79,000, 15% have a hit. A number with no mark means an inactive call. Activity calls are given as the source filed them. Rule as the data show it: active = growth inhibition above about 70%; inactive = the rest.

This experiment is described as follows: NCI Yeast Anticancer Drug Screen. Data for the rad50 strain (AID 155).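 Also: 0% = growth of vehicle-only cultures of the same strain.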 Conditions: S. cerevisiae rad50 strain growth inhibition; at 50.0 µM; stronger effect = higher value. The procedure, abridged:
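A DNA repair-deficient yeast mutant serves as the test organism; compound-induced growth inhibition is calculated against vehicle-treated cells.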
For the compound `CC(NC(=O)C(=O)c1ccccc1)c1ccccc1` (stereo not given), the growth inhibition was 10.4%.

For the compound `CC12CC3C(CC1O2)C3(C)C` (stereo not given), the growth inhibition is -30.2%.

`CCOC(=O)c1ccc(N=C(N)N)cc1`: the growth inhibition was 23%.

In the case of `C=C1C2CCC3(CCC4C5(C)CCCC4(CN(C(C)=O)C5)C3C2)C1O` (stereo not given), the growth inhibition was 11.2%.

Turning to `CC(=O)NNc1nc(C)c(C(/C=C/c2ccccc2O)=N/N=C(N)N)s1`, the growth inhibition was -19.2%.

Take `CCCCC(=O)C(CC)(c1ccccc1)N(C)C` (stereo not given): the growth inhibition was -11.7%.

Regarding `c1ccc2c(c1)ccc1c2c[n+](CCCCCCCC[n+]2cc3c4ccccc4ccc3c3ccccc32)c2ccccc12`, the growth inhibition was 88.4% (active).

`NC(CCC(F)(F)F)C(=O)O` (stereo not given): the growth inhibition was -4.1%.

Take `C/C(CC(O)(C(F)(F)Cl)C(F)(F)Cl)=N\Nc1ccccc1`: the growth inhibition is 28%.

Turning to `Cc1cc(Br)c[nH]c1=O`, the growth inhibition was -4.75%.

As for `CN1CC2=C(NC(=S)NC2c2ccccc2Cl)/C(=C/c2ccccc2Cl)C1` (stereo not given), the growth inhibition is 14.7%.

Turning to `CCC(=O)c1c(O)cc(O)cc1O`, the growth inhibition was -13.8%.

As to `CCCCOC(OCCCC)C(OCCCC)OCCCC`, the growth inhibition was 18.9%.

Take `CC(C)C1CCC2(C)C(CCC3C4(C)CCCC32OC4)C1` (stereo not given): the growth inhibition was -20.5%.

As for `CC(OC(C)C(N)=O)C(N)=O` (stereo not given), the growth inhibition was -0.05%.

In the case of `CCC1c2ccccc2[C@H]2C(c3ccccc3)=NN(c3ccccc3)[C@H]2N1CC` (stereo not given in full), the growth inhibition was 26.6%.

Consider `Cc1ccccc1Nc1nc2ccccc2nc1NS(=O)(=O)c1ccccc1`, for which the growth inhibition was 5.1%.

Turning to `COc1ccc(S(=O)(=O)N/N=C/C(=O)OCOC(=O)C(C)(C)C)cc1`, the growth inhibition is 1.55%.

Regarding `O=C(Cn1c2c(c3ccccc31)CCCC2)N1CCCC1`, the growth inhibition is -11.8%.

Take `O=[N+]([O-])c1cc(Br)ccc1N1CCCCC1`: the growth inhibition was -3.15%.

As to `COCc1cc(=O)c(OC)cn1CCO`, the growth inhibition was -40.5%.

As to `CCn1c(C)cc(=NC(=O)c2ccccc2O)n1-c1ccccc1`, the growth inhibition is 4.45%.

`CC(C)c1ccc(O)c(Cc2cc(C(C)C)cc(Cc3cc(C(C)C)ccc3O)c2O)c1`: the growth inhibition is -14.3%.

In the case of `O=C(CBr)OCCC1CCCCC1`, the growth inhibition is 49.2%.

For the compound `C=CCOC(=O)C1CC=CCC1C(=O)OCC=C` (stereo not given), the growth inhibition was -17.6%.

Consider `CC(=O)Nc1ccc(Sc2ccc(NC(C)=O)cc2O)c(O)c1`, for which the growth inhibition was 34.1%.

As for `CC1(C)OC2C(C3N(c4ccccc4)CCN3c3ccccc3)OC(n3ccc(=O)[nH]c3=O)C2O1` (stereo not given), the growth inhibition is -37.4%.

Turning to `CCOC(=O)CCCN1CCC=C(C#N)C1`, the growth inhibition was 13%.

As for `COC(=O)C(Cc1nc2ccccc2[nH]c1=O)C(NO)C(=O)Nc1c(Cl)cc([N+](=O)[O-])cc1Cl` (stereo not given), the growth inhibition is -3.85%.

Take `CC12CC(=O)OC(Cc3ccccc31)O2` (stereo not given): the growth inhibition was -50.4%.

`CC(C)CCC[C@@H](C)[C@H]1CC[C@H]2[C@@H]3CC[C@H]4OC(=O)CC[C@]4(C)[C@H]3CC[C@]12C`: the growth inhibition was -19.4%.

For the compound `Cn1ccc(=O)c2ccccc21`, the growth inhibition was 3.1%.

Take `COc1c(C)c2c(c(C)c1Cl)Oc1c(C=O)c(O)c(Cl)c(C)c1C(=O)O2`: the growth inhibition is 55%.

With `CN1N=C(c2ccccc2)C(C(c2ccccc2[N+](=O)[O-])C2C(=O)N(C)N=C2c2ccccc2)C1=O` (stereo not given), the growth inhibition was 46.8%.

`CNC(=O)CCC(NC(=O)OC(C)(C)C)C(=O)NC(Cc1ccc(NC(=O)CCCCC(C)=O)cc1)C(=O)NCC(=O)NC` (stereo not given): the growth inhibition was -18.3%.

Take `CC1(C(=O)Sc2ccccc2)OC1(C)c1ccccc1` (stereo not given): the growth inhibition was -8.5%.

`O=P(NC1CCCCC1)(NC1CCCCC1)NC1CCCCC1`: the growth inhibition is 19.1%.

As to `N#Cc1cc(N2CCCCC2)ccc1[N+](=O)[O-]`, the growth inhibition was 2.6%.

As for `O=C1CSc2ccncc2N1`, the growth inhibition was 13.8%.

With `COc1ccc2nc3ccccc3c(NCCCN(C)C)c2c1[N+](=O)[O-]`, the growth inhibition was -8.1%.
